From the supplement of paper PMC12494721
Counter-ions that a name gives are not always drawn.

Columns and labels:
Settings in all cases: incubation time: 27 h, anaerobic, 37 °C;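 for the amine columns active = adjusted P below 0.05 in both replicates with a change the same way and a mean fold change under 0.8 or over 1.25; inactive = the rest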
[1] = test system: Clostridium sporogenes DSM 1664; assay: growth (OD595) fold change vs plate DMSO controls (fold change (ratio)); higher = more growth
Summary of the method: (§1)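 Anaerobic 27 h, 37 °C mGAM 96-well cultures were shaken, then read for absorbance at 595 nm. Values were blank-subtracted and corrected for compound background using 20 µM compound solutions in water. A calibration factor of 5 converted them to OD. Growth is the fold change versus the median of plate DMSO controls. Fold changes above 1.5 were set to NA, and values are the mean of 2 biological replicates.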

[2] = test system: Escherichia coli IAI1; assay: as above
Summary of the method: as §1

[3] = test system: Klebsiella aerogenes DSM 30053; assay: as above
Summary of the method: as §1

[4] = test system: Ruminococcus gnavus DSM 108212; assay: as above
Summary of the method: as §1

[5] = test system: Klebsiella aerogenes DSM 30053; assay: fold change of Histamine concentration vs plate DMSO controls (fold change (ratio)); higher = more amine produced, active = hit call of the paper (significant change in both replicates, either direction)
Summary of the method: (§2)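 Using LC–triple-quadrupole MS with dynamic MRM, amines were quantified against external calibration curves and corrected for drift within each batch. Samples were whole anaerobic mGAM cultures of four gut strains, grown 27 h at 37 °C from OD 0.1 before 1:1 dilution, extracted with cold acetonitrile/methanol containing 0.1% formic acid and centrifuged. Compounds were present at 20 µM final (sweeteners at 50 µM final). The numbers are fold changes versus plate DMSO controls, each the mean of 2 biological replicates.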

[6] = test system: Clostridium sporogenes DSM 1664; assay: fold change of Tryptamine concentration vs plate DMSO controls (fold change (ratio)); higher = more amine produced, active = hit call of the paper (significant change in both replicates, either direction)
Summary of the method: as §2

[7] = test system: Ruminococcus gnavus DSM 108212; assay: as above
Summary of the method: as §2

[8] = test system: Escherichia coli IAI1; assay: fold change of Putrescine concentration vs plate DMSO controls (fold change (ratio)); higher = more amine produced, active = hit call of the paper (significant change in both replicates, either direction)
Summary of the method: as §2

[9] = test system: Klebsiella aerogenes DSM 30053; assay: as above
Summary of the method: as §2

[10] = test system: Escherichia coli IAI1; assay: fold change of Cadaverine concentration vs plate DMSO controls (fold change (ratio)); higher = more amine produced, active = hit call of the paper (significant change in both replicates, either direction)
Summary of the method: as §2

[11] = test system: Klebsiella aerogenes DSM 30053; assay: as above
Summary of the method: as §2

[12] = test system: Ruminococcus gnavus DSM 108212; assay: fold change of 2-Phenylethylamine concentration vs plate DMSO controls (fold change (ratio)); higher = more amine produced, active = hit call of the paper (significant change in both replicates, either direction)
Summary of the method: as §2

| SMILES | growth [1] | growth [2] | growth [3] | growth [4] | fold change of Histamine concentration [5] | fold change of Tryptamine concentration [6] | fold change of Tryptamine concentration [7] | fold change of Putrescine concentration [8] | fold change of Putrescine concentration [9] | fold change of Cadaverine concentration [10] | fold change of Cadaverine concentration [11] | fold change of 2-Phenylethylamine concentration [12] |
| --- | --- | --- | --- | --- | --- | --- | --- | --- | --- | --- | --- | --- |
| CCN[C@H]1C[C@H](C)S(=O)(=O)c2sc(S(N)(=O)=O)cc21 [Dorzolamide hydrochloride] (20 µM) | 1.23 | 1.05 | 1.02 | 1.15 | 0.991 (inactive) | 0.996 (inactive) | 0.977 (inactive) | 1.06 (inactive) | 0.977 (inactive) | 0.965 (inactive) | 0.993 (inactive) | 0.992 (inactive) |
| O=C(CCCN1CCN(c2ccccn2)CC1)c1ccc(F)cc1 [Azaperone] (20 µM) | 1.12 | 1.24 | 0.974 | 1.12 | 1.01 (inactive) | 1.14 (inactive) | 0.963 (inactive) | 1.31 (inactive) | 0.987 (inactive) | 0.84 (inactive) | 1.01 (inactive) | 0.998 (inactive) |
| O=C(CO)[C@@H](O)[C@H](O)[C@H](O)CO [D(-) Fructose] (50 µM) | 1.01 | 1.02 | 0.988 | 0.986 | 0.994 (inactive) | 0.929 (inactive) | 0.925 (inactive) | 1.04 (inactive) | 0.987 (inactive) | 1.07 (inactive) | 0.981 (inactive) | 0.919 (inactive) |
| Cc1ccc(Nc2c(F)cccc2Cl)c(CC(=O)O)c1 [Lumiracoxib] (20 µM) | 0.867 | 0.984 | 1.1 | 1.08 | 0.88 (inactive) | 0.956 (inactive) | 0.971 (inactive) | 1.02 (inactive) | 1.02 (inactive) | 1.02 (inactive) | 1.03 (inactive) | 0.994 (inactive) |
| COc1ccccc1N1CCN(CC(O)COc2cccc3ccccc23)CC1 (centres undefined) [Naftopidil dihydrochloride] (20 µM) | 1.11 | 0.99 | 1.17 | 0.961 | 0.884 (inactive) | 1.02 (inactive) | 0.888 (inactive) | 0.981 (inactive) | 1.01 (inactive) | 1.06 (inactive) | 1.02 (inactive) | 0.963 (inactive) |
| CC(C)(C)C(=O)C(Oc1ccc(Cl)cc1)n1ccnc1 (centres undefined) [Climbazole] (20 µM) | 1.22 | 1.05 | 1.07 | 0.922 | 0.96 (inactive) | 1.04 (inactive) | 0.979 (inactive) | 1.04 (inactive) | 1.02 (inactive) | 0.968 (inactive) | 1.01 (inactive) | 1.03 (inactive) |
| COC(=O)C1=C(C)NC(C)=C(C(=O)OC(C)C)C1c1cccc2nonc12 (centres undefined) [Isradipine] (20 µM) | 0.941 | 1.06 | 0.997 | 1.22 | 1.09 (inactive) | 0.944 (inactive) | 1.03 (inactive) | 1.04 (inactive) | 1.01 (inactive) | 0.991 (inactive) | 1 (inactive) | 1.01 (inactive) |
| N[C@@H](Cc1cc(I)c(Oc2cc(I)c(O)c(I)c2)c(I)c1)C(=O)O [(L) Thyroxine] (20 µM) | 1.27 | 0.975 | 1.01 | 0.958 | 1.05 (inactive) | 1.27 (inactive) | 0.99 (inactive) | 1.01 (inactive) | 1 (inactive) | 1 (inactive) | 1.01 (inactive) | 1.03 (inactive) |
| CC[C@H]1OC(=O)C[C@@H](O)[C@H](C)[C@@H](O[C@@H]2O[C@H](C)[C@@H](O[C@H]3C[C@@](C)(O)[C@@H](O)[C@H](C)O3)[C@H](N(C)C)[C@H]2O)[C@@H](CC=O)C[C@@H](C)C(=O)/C=C/C(C)=C/[C@@H]1CO[C@@H]1O[C@H](C)[C@@H](O)[C@@H](OC)[C@H]1OC [Tylosin] (20 µM) | 0 | 0.953 | 0.966 | 0.0976 | 0.792 (inactive) | 0.0522 (active) | 0.0892 (active) | 0.849 (inactive) | 1.05 (inactive) | 0.984 (inactive) | 1.02 (inactive) | 0.105 (active) |
| CC(=O)OCC(=O)[C@@]12OC(C)(C)O[C@@H]1C[C@H]1[C@@H]3C[C@H](F)C4=CC(=O)C=C[C@]4(C)[C@@]3(F)[C@@H](O)C[C@@]12C [Fluocinonide] (20 µM) | 0.81 | 0.961 | 0.997 | 0.976 | 1 (inactive) | 1.07 (inactive) | 0.936 (inactive) | 0.978 (inactive) | 1 (inactive) | 0.972 (inactive) | 0.988 (inactive) | 0.911 (inactive) |
| CN(C)CCOC(c1ccccc1)c1ccccc1.Cn1c(=O)c2[nH]c(Cl)nc2n(C)c1=O [Dimenhydrinate] (20 µM) | 0.99 | 0.985 | 0.954 | 1.06 | 1.05 (inactive) | 1.02 (inactive) | 1.02 (inactive) | 0.995 (inactive) | 1.01 (inactive) | 0.985 (inactive) | 0.985 (inactive) | 1.03 (inactive) |
| CC(CN(C)C)CN1c2ccccc2CCc2ccccc21 (centres undefined) [Trimipramine maleate salt] (20 µM) | 0.87 | 0.987 | 0.974 | 0.826 | 0.994 (inactive) | 0.985 (inactive) | 0.998 (inactive) | 0.961 (inactive) | 1.01 (inactive) | 1.04 (inactive) | 1 (inactive) | 1.02 (inactive) |
